Source: PubChem
A selection: hits, their analogues and other compounds. The true share with any hit is near 32%.
PostGolgi ctrl: growth inhibition of yeast control strain, primary screen, counter-screen for post-Golgi transport modulator project; efflux-deficient yeast background strain, growth absorbance A615, 16 h; 98,000 compounds, 5% hits; AID 738, 2007; inhibition, % at 10 µM
CYP2C19 act: human CYP2C19 activators, primary screen, biochemical, luminescence; Cytochrome P450 2C19 (Homo sapiens), P33261; recombinant CYP2C19, luciferin-H EGE luminescence; active compounds read high; 0 = fully inhibited enzyme, 1 = untreated enzyme; activation factor at 5 µM; 96,000 tested, under 10 active;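 active = activation factor of at least 2 at 5 µM in the primary screen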
PostGolgi yeast: phenotypic screen on post-Golgi transport, primary screen; post-Golgi transport phenotypic cell assay; AID 739, 2007; 98,000 compounds, 0.9% hits; inhibition, % at 10 µM;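 also: yeast cells grown in 1536-well plates; yeast grown about 18 h at 30C before absorbance read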
CYP2C9 inhib: blockers of cytochrome P450 2C9 activity – biochemical, luminescence, ADME assay, primary screen; AID 777, 2007; inhibition, % at 5 µM; 96,000 compounds, 20% hits; P11712; CYP2C9 Supersomes, luciferin-H conversion;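 active = blocking of liver enzyme CYP2C9 beyond about 50% at 5 µM, limit read from the data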
Target sequence (P11712 whole entry, looked up): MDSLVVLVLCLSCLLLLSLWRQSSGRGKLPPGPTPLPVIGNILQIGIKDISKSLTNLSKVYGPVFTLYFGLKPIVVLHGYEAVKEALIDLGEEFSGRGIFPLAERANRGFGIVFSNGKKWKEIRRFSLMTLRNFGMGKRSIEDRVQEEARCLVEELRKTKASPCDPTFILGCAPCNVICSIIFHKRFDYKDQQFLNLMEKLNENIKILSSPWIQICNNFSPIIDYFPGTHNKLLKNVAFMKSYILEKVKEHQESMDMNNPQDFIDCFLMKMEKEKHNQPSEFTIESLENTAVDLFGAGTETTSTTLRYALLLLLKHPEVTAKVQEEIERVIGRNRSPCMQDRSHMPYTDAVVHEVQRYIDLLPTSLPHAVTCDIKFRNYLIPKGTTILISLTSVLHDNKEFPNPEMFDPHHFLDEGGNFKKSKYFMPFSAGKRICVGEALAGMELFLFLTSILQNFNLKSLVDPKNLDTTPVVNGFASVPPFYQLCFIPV
CYP2C9 act: human CYP2C9 activators, primary screen, biochemical, luminescence; Cytochrome P450 2C9 (Homo sapiens), P11712; recombinant CYP2C9, luciferin-H conversion; active compounds read high; factor 1 = untreated enzyme, 0 = blocked; 96,000 compounds, 1.4% hits; activation factor at 5 µM;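 active = activation factor of 2 or more for CYP2C9 at a 5 µM dose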
CYP2C19 inhib: blockers of cytochrome P450 2C19 activity – biochemical, luminescence, ADME assay, primary screen. inhibition, % at 5 µM. CYP2C19 Supersomes, luciferin-H EGE luminescence, 30 min. AID 778, 2007. 96,000 compounds, 21% hits. P33261;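 active = CYP2C19 inhibition above a set limit at 5 µM in the primary screen, cut at about 50% in these data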
Large screens that a line does not name were inactive. Rule as the data show it, unless noted: active = inhibition above about 30%; inactive = the rest.

Cc1ccnc(NC(=O)Nc2cccc(F)c2)c1	none
CCOC(=O)C(NCc1ccccc1)(NC(=O)c1ccccc1)C(F)(F)F (centres undefined)	CYP2C19 inhib 52
Cc1nn(C)c(C)c1/C=N/O	none
COC(=O)c1ccc(NC(=S)NC(=O)c2cc(-c3ccccc3)nc3ccccc23)cc1	none
Cc1ccc(C(=O)C2=C(O)C(=O)N(CCCN(C)C)C23C(=O)N(C)c2ccccc23)o1 (centres undefined)	none (no result: PostGolgi ctrl, PostGolgi yeast)
Cc1ccc2[nH]c3c(=O)n(Cc4ccncc4)cnc3c2c1	CYP2C9 inhib 63.4
Cc1cc(C(=O)Nc2cccc(C(=O)O)c2)oc1C	CYP2C19 inhib 66
CCSc1cc(C2C(C#N)=C(N)OC(C)=C2C(=O)OC)c(C)o1 (centres undefined)	CYP2C9 inhib 81, CYP2C19 inhib 90
O=C(NCc1cccs1)c1ccc2c(c1)OCCO2	none
Cc1ccc2c(c1)C1(OCCO1)C(=O)N2	none
CC(C)(C)NC(=O)c1ccc(NC(=O)C2COc3ccccc3O2)cc1 (centres undefined)	none
CCCN(CCC)CCNS(=O)(=O)c1ccc2c(c1)oc(=O)n2C	none
CN(C)CCCNC(=O)c1ccc(Cl)c(S(=O)(=O)N(C)c2ccccc2)c1	CYP2C19 inhib 97
CCOc1ccc(NC(=O)CSc2nc3cccnc3n2CC)cc1	none
COc1ccc(S(=O)(=O)Cc2ccc(C(=O)N3CCC(C(N)=O)CC3)o2)cc1	none
Cn1c(N)c(C(=O)COC(=O)Cn2cc(C(F)(F)F)ccc2=O)c(=O)n(C)c1=O	none
CN(C(=O)C12CC3CC(CC(C3)C1)C2)C1(C)CCS(=O)(=O)C1 (centres undefined)	none
Cc1occc1C(=O)Nc1ccc2c(c1)OCCO2	CYP2C19 inhib 81
CCCCNC(=O)c1sc(=S)n2c1[nH]c(=O)c1ccccc12	PostGolgi ctrl 44, CYP2C9 inhib 94
CC(C)C(=O)N1CCC(c2nc(-c3ccc(S(=O)(=O)N4CCCC4)cc3)no2)CC1	none
CN(C)c1ccc(NC(=O)COC(=O)CCC(=O)c2ccc(F)cc2)cc1	CYP2C9 inhib 81.4, CYP2C19 inhib 90.3
C=CCSc1nc(N(CC)CC)c2sccc2n1	none
O=C(CCCC(=O)OCC(F)(F)C(F)F)Nc1nccs1	CYP2C9 inhib 60, CYP2C19 inhib 51
COc1ccc(C(=O)Oc2c(CN3CCOCC3)cc(Cl)c3cccnc23)cc1	none
CC(=O)c1cc(C(=O)Nc2ccccc2C(=O)O)oc1C	CYP2C9 inhib 54
C/C=C/COC(=O)c1[nH]c2c(c1C)C(=O)CC(c1ccc(N(C)C)cc1)C2 (centres undefined)	CYP2C9 inhib 64.6
CCOC1(OCC)N=C(N)C2(C#N)C(c3ccc(NC(C)=O)cc3)C12C#N (centres undefined)	CYP2C9 inhib 87.7
CN(C)c1ccc(N=Cc2nc(-c3ccccc3)oc2O)cc1	CYP2C19 inhib 50
COC(=O)C1(CO)NC(c2cccs2)C2C(=O)N(c3ccccc3)C(=O)C21 (centres undefined)	none
CCOC(=O)CNC(=O)CSc1nc2nc(C)c(Br)cc2[nH]1	CYP2C9 inhib 60.8, CYP2C19 inhib 60.0
COC(=O)c1ccc(/C(O)=C(\C#N)c2nc3ccccc3s2)cc1	CYP2C9 inhib 58
COc1cccc(OCCOc2ccccc2OC(C)C)c1	CYP2C19 inhib 90
O=C(Nc1ccccc1Cl)N1CCN(c2ccccn2)CC1	none (no result: CYP2C19 act, CYP2C9 inhib, CYP2C9 act, CYP2C19 inhib)
CCc1nccn1S(=O)(=O)c1ccc(OC)c(C)c1C	CYP2C19 inhib 71.0
CCOc1ccc(C(=O)CCC(=O)O)cc1	none
CC(C)n1c(CNC(=O)c2ccccc2)nc2ccccc21	CYP2C19 inhib 86
Cc1cc(C)c(S(=O)(=O)Nc2ccc(O)cc2)c(C)c1	CYP2C19 inhib 71.2
CC(C)n1c(NCc2cc(Cl)ccc2O)nc2ccccc21	none
COc1ccc(C(=O)CSc2nnc(Cn3nnc4ccccc43)n2C)cc1	none
CCOC(=O)c1ccc(N2C(=O)C3CC=C(C)CC3C2=O)cc1 (centres undefined)	none
CSc1nnc(N(CCC#N)CCC#N)s1	none
CNC(=O)Nc1ccccc1NC(=O)NC	none
CCCCOc1ccc(CNC(=O)NS(=O)(=O)c2ccc(OCC(C)C)cc2)cc1	CYP2C9 inhib 90
Cc1onc(-c2ccccc2)c1C(=O)NCc1cccnc1	CYP2C19 inhib 59
Cc1cc(C)c2cc(CN(Cc3nnnn3C3CCCCC3)CC3CCCO3)c(=O)[nH]c2c1 (centres undefined)	CYP2C9 inhib 55, CYP2C19 inhib 86
COc1ccc(C2=NOC(C(=O)Nc3cc(Br)ccc3O)C2)cc1OC (centres undefined)	none
CC1(C)CC(=O)C2=C(C1)NCN(Cc1ccc3c(c1)OCO3)C2	CYP2C9 inhib 85
CCc1ccccc1NC(=O)CN(c1cccc(OC)c1)S(C)(=O)=O	CYP2C9 inhib 63, CYP2C19 inhib 86
NC(=O)c1ccc(F)cc1	none (no result: CYP2C19 act, CYP2C9 inhib, CYP2C9 act, CYP2C19 inhib)
CCOC(=O)N1CCN(C(=O)CN(C2CCCCC2)S(=O)(=O)c2ccc(C)cc2)CC1	none
O=C(NCCSc1c[nH]c2ccccc12)c1ccc(Br)o1	CYP2C9 inhib 86
O=C(NCC1CCCO1)c1ccc2c(=O)n(CC3CCCO3)c(=S)[nH]c2c1 (centres undefined)	none
Cc1ccc(C(=O)NC(=S)Nc2cccc3c(C)cc(C)nc23)cc1	none
CSc1nc(C)cc(C)c1S(=O)(=O)c1ccccc1C	CYP2C9 act 2.9
Cc1noc(C)c1S(=O)(=O)N1CCC(C(=O)Nc2ccc(OC(F)(F)F)cc2)CC1	none
COc1ccc(C(C)=O)cc1COC(=O)c1ccc(OCc2c(C)noc2C)cc1	CYP2C9 inhib 76, CYP2C19 inhib 88
Cc1ccccc1OCCCC(=O)Nc1ccc(N2CCOCC2)cc1	none (no result: PostGolgi ctrl, PostGolgi yeast)
